Inconclusive results are not listed. Where a call stands in place of a potency, no number is given. Active and inactive are the calls of the source. Calls come from the whole dose curve.
Potency is the fitted concentration of half-maximal effect.

Sequence of Atrial natriuretic peptide receptor 1 (Homo sapiens) (P16066 whole entry, looked up, the tested form may be a part): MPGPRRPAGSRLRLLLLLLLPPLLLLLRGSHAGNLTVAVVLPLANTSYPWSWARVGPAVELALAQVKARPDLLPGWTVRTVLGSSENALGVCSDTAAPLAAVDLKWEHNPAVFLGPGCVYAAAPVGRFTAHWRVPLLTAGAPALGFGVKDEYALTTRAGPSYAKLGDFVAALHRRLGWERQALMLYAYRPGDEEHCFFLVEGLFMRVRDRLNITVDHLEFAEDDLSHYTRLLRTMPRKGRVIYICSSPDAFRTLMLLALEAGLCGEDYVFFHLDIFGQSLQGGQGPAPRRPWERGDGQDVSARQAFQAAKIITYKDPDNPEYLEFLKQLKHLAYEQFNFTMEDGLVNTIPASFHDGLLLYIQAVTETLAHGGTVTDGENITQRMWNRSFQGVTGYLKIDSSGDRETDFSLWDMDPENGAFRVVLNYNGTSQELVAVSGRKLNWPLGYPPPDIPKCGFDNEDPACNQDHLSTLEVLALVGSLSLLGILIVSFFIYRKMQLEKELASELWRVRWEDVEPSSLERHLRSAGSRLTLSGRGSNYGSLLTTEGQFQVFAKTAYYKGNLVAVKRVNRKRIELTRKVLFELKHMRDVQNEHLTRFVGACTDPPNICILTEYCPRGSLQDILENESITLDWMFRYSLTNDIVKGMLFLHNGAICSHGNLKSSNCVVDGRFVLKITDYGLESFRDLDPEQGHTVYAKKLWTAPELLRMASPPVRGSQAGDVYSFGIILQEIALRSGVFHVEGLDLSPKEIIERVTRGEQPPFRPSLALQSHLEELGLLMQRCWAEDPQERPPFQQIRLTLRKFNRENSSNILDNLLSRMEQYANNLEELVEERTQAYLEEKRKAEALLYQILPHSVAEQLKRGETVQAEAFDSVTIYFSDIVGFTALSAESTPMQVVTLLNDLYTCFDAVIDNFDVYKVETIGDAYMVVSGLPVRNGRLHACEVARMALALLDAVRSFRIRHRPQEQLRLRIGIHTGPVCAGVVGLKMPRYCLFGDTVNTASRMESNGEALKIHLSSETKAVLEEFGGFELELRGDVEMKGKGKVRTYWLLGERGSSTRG

The target of this experiment is Atrial natriuretic peptide receptor 1 (Homo sapiens) (UniProt P16066). As to the kind of experiment: Natriuretic polypeptide receptor (hNpr1) antagonism - Pilot screen (AID 1347049). As to conditions: hNpr1 cells, antagonist mode cGMP read-out; series mostly up to 57.5 µM. The protocol:
In order to identify small molecular compounds that inhibit the hNpr1 receptor we developed a high-throughput assay to measure inhibition of the guanylate cyclase activity of the receptor. cGMP production was measured using a circular permutated Firefly luciferase (FLuc) enzyme functionally linked to the cGMP binding domain of human phosphodiesterase 5 (GloSensor technology pGS-40F, (Fan, F. et al. 2008). The cGMP-sensor was expressed in human embryonic kidney 293 (HEK-293) cells and FLuc activity was measured after stimulation with hNrp agonist peptide. hNrp agonists activates the receptor's associated guanylyl cyclase (GC) domain producing cGMP which then binds to the GloSensor resulting in FLuc activation, the enzymatic activity of which can be measured as bioluminescence with addition of luciferin substrate.
F. Fan, B. F. Binkowski, B. L. Butler, P. F. Stecha, M. K. Lewis, K. V. Wood, Novel genetically encoded biosensors using firefly luciferase. ACS Chem Biol 3, 346-351 (2008).
This assay was initially piloted by testing with a small diversity library of compounds with known pharmacological activity.
PROTOCOL TABLES (as described by Inglese J, Shamu CE and Guy RK. 2007)
SEQUENCE No. (e.g., 1, 2, 3, etc.); […] (e.g., Cells, Incubation, Reagent, etc.); VALUE and DESCRIPTION.
1. Cells. Seed 1500 HEK293 cGMP-sensor cells expressing hNpr1 per well in 4uL into Greiner 1536-well white/solid bottom high base, tissue culture-treated plates.
2. Incubation. Incubate plated cells at 37C in 5% CO2, 95% RH overnight.
3. Reagent. Add 1uL per well GloSensor reagent from Promega (2% final concentration) or CO2 independent media vehicle control to respective columns of Greiner 1536-well plates.
4. Incubation. Incubate plated cells at room temperature for 2 h, protect from light.
5. Compounds. Library compounds and A-71915 control added at 23 nL per well, transferred by Pin Tool.
6. Incubation. Incubate plated cells for 30 min. at room temperature, protect from light.
7. Detector. GloSensor baseline pre-read luminescence measured using CCD-based camera (Viewlux).
8. Compound. Add 1uL of hNppA peptide to 0.1 nM final concentration to stimulate hNpr1 or CO2 independent media as vehicle control.
9. Incubation. Incubate treated cells at room temperature for 20 min., protect from light.
10. Detector. GloSensor post-hNppA luminescence measured using CCD-based camera (Viewlux).
NOTES (numbers refer to Sequence numbers above)
1. HEK293 cells expressing hNpr1 and GIP/pGS-40F grown to 85-95% confluence (48-72 h) in T175 culture flasks (CO2 independent media supplemented with 10% FBS, 1% Pen/Strep antibiotics and 1 ug/mL puromycin). Trypsinize and harvest cells from T175 culture flasks and filter through 40 um cell strainer. Cells counted with Invitrogen Countess (30,000,000 - 50,000,000 cells/flask). Cells diluted to a final concentration of 375 cells/uL in CO2 independent media and a Millipore multidrop used to dispense 1500 cells per well (4uL/well) into 9 x 1536-well Greiner White/Solid bottom, high base tissue-culture treated (TC) plates and one Aurora 1536-well Black/Clear bottom, low base, TC plate (for visual inspection of cell health throughout the duration of the assay).
2. Cells incubated overnight at ambient temperature, 24 h. at 37C in 95% RH incubator protected from light, covered with metal lid with gas-exchange holes.
3. Prepare GloSensor Reagent (Promega): Reconstitute GloSensor luciferase substrate by adding 8.2mL Hepes buffer to 250mg substrate, mix well, protect from light and stored at -80C. Prepare a fresh 12% GloSensor solution in CO2 independent supplemented plating media (see above). Mix well and store at ambient temperature, protected from light. 1uL 12% GloSensor Luciferase Reagent added (2% final concentration) to respective columns of 9 x 1536-well Greiner plate with BioRaptr, 1uL CO2 independent plating media added to respective columns as vehicle control with BioRaptr.
4. […]
For `N[C@@H](Cc1ccc(O)c(I)c1)C(=O)O`, the Potency result is “inactive”.
For `Cc1nc(N=Nc2ccc(S(=O)(=O)O)cc2S(=O)(=O)O)c(COP(=O)(O)O)c(C=O)c1O`, the Potency entry was “inactive”.
As for `O=c1ccn([C@@H]2O[C@H](COP(=O)(O)OP(=O)(O)O)[C@@H](O)[C@H]2O)c(=O)[nH]1`, the Potency entry was “inactive”.
`NC(Cc1cccc(-c2ccccc2CP(=O)(O)O)c1)C(=O)O` (stereo not given): the Potency entry is “inactive”.
The entry for `CCCCCCCCCC(=O)NC(CN1CCOCC1)[C@H](O)c1ccccc1` (stereo not given in full) is “inactive”; for `c1ccc(CN2CCC3(CCCc4ccccc43)CC2)cc1` it is “inactive”; for `CCCCCCN(CCCCCC)C(=O)Cc1c(-c2ccc(F)cc2)[nH]c2ccccc12` it is “inactive”.
The entry for `CNCCc1cnc(CCC(c2ccccc2)c2ccccc2)[nH]1` is “inactive”; for `Cc1nc2n(c(=O)c1CCN1CCC(c3noc4cc(F)ccc34)CC1)CCCC2O` (stereo not given) it is “inactive”; for `COc1cc(N)c(Cl)cc1C(=O)OCCN1CCCCC1` it is “inactive”.
`COC1(C2=NCCN2)COc2ccccc2O1` (stereo not given): the Potency entry is “inactive”.
The entry for `CC(C)C[C@H](NC(=O)C1OC1C(=O)O)C(=O)NCCCCN=C(N)N` (stereo not given in full) is “inactive”; for `Cc1cc2c(cc1Cl)N(C(=O)Nc1ccnc3ccccc13)CC2` it is “inactive”.
Turning to `CCn1c(=O)[nH]c2cc(Cl)c(Cl)cc21`, the Potency result was “inactive”.
The entry for `N=C(N)c1ccccc1` is “inactive”.
The figure for `CC[n+]1c(/C=C/C=C2/N(C)c3ccccc3C2(C)C)sc2ccccc21` is 213 nM (active); for `O=C(O)Cc1c[nH]c2ccc(O)cc12` it is “inactive”; for `C[C@H](NC(=O)/C(C#N)=C/c1ccc(O)c(O)c1)c1ccccc1` it is “inactive”.
The entry for `COc1ccccc1N1CCN(CCN(C(=O)c2ccc(F)cc2)c2ccccn2)CC1` is “inactive”.
For `O=[N+]([O-])c1cccc2c(Br)[nH]nc12`, the Potency entry is “inactive”.
Regarding `Nc1ccc2c3c(cccc13)C(=O)NC2=O`, the Potency entry was “inactive”.
`CC(N)=O`: the Potency entry is “inactive”.
Turning to `OC1(c2ccc(Cl)cc2)CCN(Cc2c[nH]c3ccccc23)CC1`, the Potency entry is “inactive”.
The entry for `CCSC(=N)N` is “inactive”.
Take `CC(N)(Cc1ccc(O)cc1)C(=O)O` (stereo not given): the Potency result was “inactive”.
Consider `Nc1ncnc2c1c(-c1ccc(Oc3ccccc3)cc1)cn2C1CCCC1`, for which the Potency result is “inactive”.
For the compound `Cc1nc(N=Nc2ccc(C(=O)O)cc2)c(COP(=O)(O)O)c(C=O)c1O`, the Potency result is “inactive”.
The entry for `CNCCNS(=O)(=O)c1cccc2cnccc12` is “inactive”; for `[N-]=[N+]=Nc1ccc(C(=O)CSC[C@H](NC(=O)CC[C@H](N)C(=O)O)C(=O)NCC(=O)O)cc1` it is “inactive”; for `NC1CONC1=O` (stereo not given) it is “inactive”.
For the compound `COc1ccc(-c2cc3ncc(C)n3c(Nc3ncccc3C(N)=O)n2)cc1OC`, the Potency entry is “inactive”.
On to `CCC1(O)CC2CN(CCc3c([nH]c4ccccc34)[C@@](C(=O)OC)(c3cc4c(cc3OC)N(C)C3[C@]45CCN4CC=C[C@@](CC)([C@@H](OC(C)=O)[C@]3(O)C(=O)OC)[C@H]45)C2)C1` (stereo not given in full), for which the Potency entry is “inactive”.
The entry for `O=c1[nH]c2ccccc2c2ccccc12` is “inactive”; for `CNc1ncnc2c1ncn2[C@H]1C[C@H](OP(=O)(O)O)[C@@H](COP(=O)(O)O)O1` it is “inactive”.
The entry for `NCCCCN=C(N)N` is “inactive”; for `COc1ccc(-c2ccc(N)[n+](CCCC(=O)O)n2)cc1` it is “inactive”.
The entry for `CCCn1c(=O)c2[nH]c(C3CCCC3)nc2n(CCC)c1=O` is “inactive”; for `OC[C@H]1O[C@H](n2cnc3c(N[C@H]4CCC[C@@H]4O)ncnc32)[C@H](O)[C@@H]1O` it is “inactive”; for `O=C(O)C1CCNCC1` it is “inactive”.
Turning to `Nc1ccc(N2C(=O)c3ccccc3C2=O)c(Cl)c1`, the Potency entry was “inactive”.
